# Bioassay records from PubChem BioAssay.
# This is a sample that favours compounds with a hit; in the whole collection about 12% have one here.
# ROMK mod = modulators of human ROMK potassium channel; P48048; Tet-inducible ROMK, thallium flux fluorescence; actives lie on both sides; B-score at 10 µM; hit rate 2% among 130,000;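 active = signal ratio slope over the read window, or its plate-corrected B-score, at least 3 SD from the plate mean, either direction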;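 note: B-score of the F/F0 ratio slope over 7 to 12 s after thallium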
# KCC2 mod = modulates chloride dependent transport by human KCC2; hit rate 2.2% among 190,000; KCC2 cells, thallium flux FluoZin-2 fluorescence; Q9H2X9; B-score of Tl+ flux slope (higher = more flux/activation; lower = inhibition) at 10 µM;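 active = thallium flux slope and its plate-corrected score both differing from the plate sample mean at a set confidence after two filtering rounds, in either direction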;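 note: slope of fluorescence scaled to starting intensity during 10 to 20 s after thallium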
# Target sequence (Q9H2X9 whole entry, looked up): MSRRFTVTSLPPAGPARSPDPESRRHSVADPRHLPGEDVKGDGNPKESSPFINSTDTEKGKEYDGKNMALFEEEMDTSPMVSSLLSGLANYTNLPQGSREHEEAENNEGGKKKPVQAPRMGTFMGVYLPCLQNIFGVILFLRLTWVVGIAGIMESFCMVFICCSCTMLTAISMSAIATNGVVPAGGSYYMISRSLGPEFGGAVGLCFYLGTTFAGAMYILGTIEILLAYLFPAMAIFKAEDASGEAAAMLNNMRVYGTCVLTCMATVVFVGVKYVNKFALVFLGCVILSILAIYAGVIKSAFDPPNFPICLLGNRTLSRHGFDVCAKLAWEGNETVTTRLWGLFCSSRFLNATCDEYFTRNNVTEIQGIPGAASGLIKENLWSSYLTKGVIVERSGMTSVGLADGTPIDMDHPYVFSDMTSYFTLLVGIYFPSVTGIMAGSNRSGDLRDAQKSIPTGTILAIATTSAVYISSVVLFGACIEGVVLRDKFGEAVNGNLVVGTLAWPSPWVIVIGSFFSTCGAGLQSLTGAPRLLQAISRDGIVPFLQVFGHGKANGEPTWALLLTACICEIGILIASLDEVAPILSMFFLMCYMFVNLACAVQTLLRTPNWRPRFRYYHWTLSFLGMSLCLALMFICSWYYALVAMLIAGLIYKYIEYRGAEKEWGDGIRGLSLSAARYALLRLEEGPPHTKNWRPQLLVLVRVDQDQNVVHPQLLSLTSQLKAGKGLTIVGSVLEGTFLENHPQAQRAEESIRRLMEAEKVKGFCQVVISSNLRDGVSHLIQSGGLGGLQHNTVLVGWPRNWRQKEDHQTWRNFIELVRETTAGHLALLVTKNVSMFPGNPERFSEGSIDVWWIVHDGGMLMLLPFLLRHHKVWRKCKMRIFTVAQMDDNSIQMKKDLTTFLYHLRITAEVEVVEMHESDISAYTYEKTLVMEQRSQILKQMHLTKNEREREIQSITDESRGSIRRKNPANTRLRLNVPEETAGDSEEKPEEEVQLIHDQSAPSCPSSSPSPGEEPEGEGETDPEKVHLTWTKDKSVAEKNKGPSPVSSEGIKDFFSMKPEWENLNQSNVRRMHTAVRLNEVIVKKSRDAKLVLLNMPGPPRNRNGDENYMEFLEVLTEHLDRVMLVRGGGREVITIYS
# WT yeast gro inh = growth inhibition of WT yeast, mitochondrial fusion screen | mitochondrial fusion phenotypic screen, WT strain | inhibition, % at 10 µM | hit rate 2.1% among 190,000 | AID 1362; in the data active = inhibition above about 58%; tested in S. cerevisiae
# Lmaj promast = reduces viability of Leishmania major promastigotes; resazurin fluorescence viability; inhibition, % at 10 µM; hit rate 9% among 200,000; AID 1063; in the data active = inhibition above about 50%;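 note: promastigotes grown with compound for 44 hours at 28 °C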
# m-calpain inh = inhibitors of pig calpain II; purified calpain II, fluorogenic peptide substrate, 30 min; inhibition, % at 16 µM; hit rate 0.37% among 220,000; AID 1236;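 active = inhibition above about 50%, limit read from the data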
# The depositor's hits bear a star; i = inactive; · = no result shown.
SMILES,ROMK mod,KCC2 mod,WT yeast gro inh,Lmaj promast,m-calpain inh
O=C1CC(c2ccc(Cl)c([N+](=O)[O-])c2)c2ccc3ccccc3c2N1 (stereo not given),-0.649,-2.89,17.5,99.6*,-19.7
O=C1CCCC(=O)C1Sc1ccc(Cl)cc1,-0.151,-2.63,-25.6,-14.6,-9.5
COc1ccccc1C1CC(c2ccccc2)=NN1C(=S)Nc1ccccc1 (stereo not given),1.17,-0.0348,14.1,78.6*,-75.3
OC(COc1ccc(Br)cc1)CN1CCOCC1 (stereo not given),1.11,0.191,-8.3,-2.4,11.7
COc1ccc(C(=O)NNC(=S)NC(=O)c2ccco2)cc1,0.556,10.1*,48.4,6.8,33.6
CCCN1Cc2cccc(C(=O)Nc3ccc4c(c3)OCO4)c2C1=O,·,-0.74,5.5,-2.8,3.4
CCOC(=O)c1cnc2c(C)c(Cl)ccc2c1Nc1ccc(S(=O)(=O)Nc2ncccn2)cc1,·,0.495,-7.1,-5.3,23.3
CC(C)CCNC(=O)c1ccc(-c2ccccc2)cc1,-0.0972,-0.928,-0.3,-3.2,24.3
COc1cc(/C=N/Nc2nc(C)nc3c2cnn3-c2ccccc2)ccc1O,-0.16,0.151,33.0,22.9,-85.6
Nc1cc(Nc2ccc(Br)cc2)nc(N)n1,-0.795,-1.33,·,·,-5.7
CC(C)(C)C1CCC(=NNc2nc3ccccc3[nH]2)CC1 (stereo not given),-0.228,0.74,11.4,85.5*,10.3
c1ccc(OCCOCCN2CCc3ccccc3C2)cc1,·,-0.17,-10.6,98.0*,-16.0
COc1ccc(OC)c(-c2cc(C(F)(F)F)c3c(n2)sc2c(O)cc(=O)[nH]c23)c1,0.567,-1.83,-4.4,-1.2,-30.1
CCc1ccc(N2CC(C(=O)Nc3nnc(CC)s3)CC2=O)cc1 (stereo not given),0.412,-0.712,2.3,-8.7,11.3
Cc1cccc2cc(CN(Cc3ccccc3)C(=S)NCCCN(C)C)c(=O)[nH]c12,-3.68,0.0116,2.8,77.7*,-18.4
COC(=O)NCC(c1cccnc1)N1CCN(c2ccccc2)CC1 (stereo not given),·,·,4.3,45.1,-12.8
O=C(c1cccc(Br)c1)c1conc1C(=O)c1ccco1,0.447,-1.59,67.2*,-2.7,24.3
CN(C)Cc1c(O)ccc2occ(C(=O)c3ccccc3)c12,·,-0.219,19.6,9.4,14.6
c1ccc(N2CCN(c3nc(-c4ccccn4)nc4ccccc34)CC2)cc1,-0.78,-1.75,74.8,100.2*,1.8
O=C(NCc1ccccc1)c1ccc(C2SCC(=O)N2Cc2ccccc2)cc1 (stereo not given),·,-0.0212,20.9,96.6*,16.8
CC/C(=N\NC(=S)Nc1cc(C)ccc1C)c1ccc(OC(F)F)cc1,-0.702,7.67*,66.5*,73.8*,21.3
CCOc1ccc(CC(=O)OCn2nnc3ccccc3c2=O)cc1,1.26,-0.84,-50.2,-4.2,65.9*
Cc1cc(=O)n2[nH]c(-c3ccc(F)cc3)cc2n1,·,0.754,59.6*,-0.3,-46.8
COc1ccc(CN2CCN(C(=O)c3ccco3)CC2)cc1OC,-0.442,-0.0165,-8.7,-4.0,-1.4
O=C(NC(=S)Nc1cccc(CO)c1)c1ccc(-c2ccccc2)cc1,0.534,-0.508,9.6,56.8*,35.2
SMILES,ROMK mod,KCC2 mod,WT yeast gro inh,Lmaj promast,m-calpain inh
Cc1ccc(Oc2ccc(-c3nnc(-c4ccccc4)o3)cc2[N+](=O)[O-])cc1C,·,1.43,-10.8,59.7*,23.6
Cc1csc(NC(=O)c2ccc(S(=O)(=O)N3CCCC3)cc2)n1,·,0.181,·,·,-22.9
CCNc1nc(NCC)nc(SCCOC(=O)Nc2ccccc2)n1,·,-1.46,13.6,76.7*,18.6
COc1ccc2nc(Nc3ccccc3)sc2c1,0.507,-0.000603,29.3,20.8,25.5
O=C(O)c1ccccc1-n1c2ccccc2c2ccccc21,·,0.491,·,·,-12.2
Cc1ccc(OC(C)C(=O)Nc2ccc(C)c(S(=O)(=O)Nc3ccc(C)cc3C)c2)cc1 (stereo not given),-0.346,-0.406,42.8,66.8*,3.7
Cc1nc(C)c(-c2ccn(C(=O)NC(C)C)n2)s1,0.503,-0.161,·,·,-13.1
CCOC(=O)c1c(C)nc2c(c1-c1ccccc1)C(=O)c1ccccc1-2,·,·,8.8,1.2,6.4
O=C(Nc1nnc(SCc2ccc(F)cc2)s1)C1CC(=O)N(Cc2ccccc2)C1 (stereo not given),-0.389,-1.82,-16.6,54.4*,12.9
CC1=C(C(=O)Nc2ccc([N+](=O)[O-])cc2)C(c2cccc(C(F)(F)F)c2)NC(=S)N1c1ccccc1 (stereo not given),0.171,-0.394,11.1,38.4,-131.5
Cc1ccc(-c2nnc3n2N=C(c2ccc(Br)cc2)CS3)cc1,·,·,13.6,-0.1,0.4
